# The whole screen tested about 69,000 compounds, of which fewer than 10 were called active. Another 100% or so got no clear call; they are omitted. The rule behind the calls is not given here. The list shows a part of the results.
# Biological target: UDP-N-acetylglucosamine--peptide N-acetylglucosaminyltransferase 110 kDa subunit (Homo sapiens) (UniProt O15294)
# Experiment: O-Glc NAc Transferase (sOGT)
# Conditions: sOGT fluorescence polarization UDP-GlcNAc probe displacement
# Description: NIH Molecular Libraries Screening Centers Network [MLSCN]
# NIH Chemical Genomics Center [NCGC]
# Suzanne Walker [Harvard Medical School]
# OGT is the sole enzyme that mediates the attachment of O-GlcNAc groups to serine and threonine residues in the nucleus and cytoplasm of eukaryotic cells, and no specific inhibitors are known. This type of glycosylation is involved in signal transduction and plays a key role in many essential cellular processes. High O-GlcNAc levels have been correlated to insulin resistance and type 2 diabetes. In addition to elucidating the role of O-GlcNAc in cellular processes, inhibitors of OGT might be useful in studying and perhaps treating type 2 diabetes. Since HTS-amenable direct assay for OGT activity is currently unavailable, a simpler substrate-displacement screen was performed. The signal measured is based on the change in fluorescence polarization of a fluorescein-labeled UDP-GlcNAc upon displacement from its complex with OGT. Recombinant truncated version of the enzyme, sOGT, as well as labeled probe, were made available by Suzanne Walker and Benjamin Gross, Harvard Medical School.
# NCGC Assay Protocol Summary:
# 20 mM phosphate buffer, pH 8.0, 0.01% Tween-20, 500 uM THP (Tris (hydroxypropyl) phosphine).
# 50 nM/1.5 uM sOGT /100 uM UDP in columns 3 and 4 as negative control (full inhibition of binding, 0 % activity).
# 50 nM probe/1.5 uM sOGT in columns 1, 2, 5-48. Titration of UDP control (from 40 mM, then 1:2) pin-transferred to column 2. Column 1 is neutral (100% activity).
# Three uL of reagents were dispensed to 1536-well Greiner black plates. Compounds and controls (20 nL) were transferred via Kalypsys PinTool. The plates were incubated for 15 min at room temperature, and then read on ViewLux (Perkin-Elmer) High-throughput CCD imager using fluorescein polarization filter set and 45 seconds exposure time. During dispense, reagent bottles were kept submerged into 4 deg C water bath and all liquid lines were covered with aluminum foil to minimize probe and protein degradation.
# Keywords: NIH Roadmap, MLSCN, MLI, MLSMR, sOGT, qHTS, NCGC
# Chain of UDP-N-acetylglucosamine--peptide N-acetylglucosaminyltransferase 110 kDa subunit (Homo sapiens) (O15294 whole entry, looked up): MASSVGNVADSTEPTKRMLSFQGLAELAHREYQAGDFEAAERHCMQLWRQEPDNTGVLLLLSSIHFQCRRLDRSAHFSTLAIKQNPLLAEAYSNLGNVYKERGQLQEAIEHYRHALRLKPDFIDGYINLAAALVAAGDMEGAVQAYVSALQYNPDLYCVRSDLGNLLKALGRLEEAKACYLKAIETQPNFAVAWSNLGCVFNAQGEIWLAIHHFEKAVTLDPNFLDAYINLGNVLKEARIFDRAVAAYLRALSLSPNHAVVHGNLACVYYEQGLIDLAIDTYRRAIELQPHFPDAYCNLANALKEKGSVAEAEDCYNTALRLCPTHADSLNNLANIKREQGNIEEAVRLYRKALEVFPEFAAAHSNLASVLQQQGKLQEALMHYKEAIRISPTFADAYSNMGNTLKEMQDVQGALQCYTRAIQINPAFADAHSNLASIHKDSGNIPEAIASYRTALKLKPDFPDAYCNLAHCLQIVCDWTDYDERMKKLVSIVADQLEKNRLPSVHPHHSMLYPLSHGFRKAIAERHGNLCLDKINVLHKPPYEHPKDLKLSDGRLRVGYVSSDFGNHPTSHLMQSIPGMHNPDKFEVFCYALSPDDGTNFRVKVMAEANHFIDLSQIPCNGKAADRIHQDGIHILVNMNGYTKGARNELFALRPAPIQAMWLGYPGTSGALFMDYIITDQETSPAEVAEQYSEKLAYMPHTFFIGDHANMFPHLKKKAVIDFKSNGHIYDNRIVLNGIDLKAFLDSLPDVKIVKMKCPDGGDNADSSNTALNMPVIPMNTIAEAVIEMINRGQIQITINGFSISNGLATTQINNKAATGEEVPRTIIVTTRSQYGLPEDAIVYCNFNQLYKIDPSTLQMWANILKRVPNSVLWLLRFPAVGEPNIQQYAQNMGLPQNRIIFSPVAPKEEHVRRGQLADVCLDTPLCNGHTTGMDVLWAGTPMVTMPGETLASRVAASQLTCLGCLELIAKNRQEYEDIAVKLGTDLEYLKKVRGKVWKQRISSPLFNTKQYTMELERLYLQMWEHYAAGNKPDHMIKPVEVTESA
row,SMILES,Potency
1,Nc1c(S(=O)(=O)O)cc(Nc2ccc(Nc3nc(Cl)nc(Nc4ccc(S(=O)(=O)O)cc4)n3)c(S(=O)(=O)O)c2)c2c1C(=O)c1ccccc1C2=O,22.3 µM (active)
2,CCCn1c(=O)c(C)cn2nc(N)nc12,31.1 µM (active)
3,Cc1cc(-c2ccc(N=Nc3ccc4c(S(=O)(=O)O)cc(S(=O)(=O)O)c(N)c4c3O)c(C)c2)ccc1N=Nc1ccc2c(S(=O)(=O)O)cc(S(=O)(=O)O)c(N)c2c1O,43.7 µM (active)
4,CCCCCCCCCCCCC/C=C\[C@@H](O)[C@H](CO)NC(C)=O,25.2 µM (active)
5,O=C(O)C1=CC(=C(c2ccc(O)c(C(=O)O)c2)c2ccc(O)c(C(=O)O)c2)C=CC1=O,21.8 µM (active)
